Whole data set: some 1,100 compounds, median “Renilla luciferase signal (cell health) relative to plate median” near 0.97, cut for the highest 2% near 1.6. Shown is part of a subset that was picked to be rich in the highest values.
System: HEK293T (UBE3A T485A transfected, BAR Wnt reporter)
Assay: Renilla luciferase signal (cell health) relative to plate median (fold (linear ratio)); higher = higher Renilla signal
Details: 24 h
How it was run: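 Chemicals were robotically dosed at 0.01–100 uM for 24 h onto HEK293T cells, starting four hours after transfection with a BAR firefly luciferase Wnt reporter, TK-Renilla and an expression plasmid. The cells had been plated at 4500 cells/well in DMEM with 10% FBS at 37°C and 5% CO2. Following a Dual-Glo luciferase readout, the firefly/Renilla ratio served as the Wnt activity measure and raw Renilla as the cell health measure, both median-centred on each plate. Each value is the mean of four biological replicates.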

SMILES	Renilla luciferase signal (concentration: 0.01 uM)	Renilla luciferase signal (concentration: 0.1 uM)	Renilla luciferase signal (concentration: 1 uM)	Renilla luciferase signal (concentration: 10 uM)	Renilla luciferase signal (concentration: 100 uM)
NC(=O)c1nc(-c2cccc(-c3cc(F)ccc3OCC(F)(F)C(F)(F)F)c2)n[n-]1.O.[K+]	–	0.946	0.78	0.498	0.0369
CCCCOC(=O)c1ccc(O)cc1 [Butylparaben]	–	0.848	0.85	0.756	0.258
c1ccc2ccccc2c1 [Naphthalene]	–	1.18	1.14	1.33	1.64
CO[C@@H]1COCC[C@@H]1[NH2+][C@@H]1CC[C@@](C(=O)N2CCc3ncc(C(F)(F)F)cc3C2)(C(C)C)C1.O=C([O-])CCC(=O)O	–	0.901	1.1	0.9	1.08
CCCOC(=O)NCCCN(C)C.Cl [Propamocarb hydrochloride]	0.977	0.992	0.949	0.972	1.17
Cn1cc[nH]c1=S [Methimazole]	–	0.331	0.23	0.141	2.27
CCCCCCCCCCCCCCCCCC(=O)O [Octadecanoic acid]	–	0.913	0.958	0.923	1.4
CC(=O)c1ccccc1 [Acetophenone]	–	0.867	0.964	0.94	1.11
CC(=O)CC(c1ccccc1)c1c(O)c2ccccc2oc1=O (stereo not drawn) [Warfarin]	–	1.16	0.923	0.762	1.24
COc1cccc(-c2ccc(/C=C\CN3CCCCCC3)cc2Cl)c1.Cl	–	1.01	1.16	1.14	2.06
C=CCCCCCCCCC(=O)O [10-Undecenoic acid]	–	0.947	0.883	0.917	1.16
CCCCCCCC/C=C\CCCCCCCC(=O)OC[C@@H](O)[C@H]1OC[C@H](O)[C@H]1O [Sorbitan, mono-(9Z)-9-octadecenoate]	–	1	0.88	0.863	0.85
COC(=O)CSc1cc(/N=c2\sc(=O)n3n2CCCC3)c(F)cc1Cl [Fluthiacet-methyl]	1.03	0.995	1.1	1	1.21
Cl.Nc1ccn([C@@H]2O[C@H](CO)[C@@H](O)[C@@H]2O)c(=O)n1 [Cytarabine hydrochloride]	–	0.829	0.907	0.626	0.809
OCC(CO)(CBr)CBr [2,2-Bis(bromomethyl)-1,3-propanediol]	–	0.999	0.961	1.01	1.07
NC(=O)N/N=C/c1ccc([N+](=O)[O-])o1 [Nitrofurazone]	–	1.03	1.13	1.44	0.334
CCOC(=O)CCC(=O)OCC [Diethyl butanedioate]	–	0.922	0.965	0.973	1.25
CCCCCCCCCCCC(=O)OC [Methyl dodecanoate]	–	0.884	0.792	0.85	0.89
Cc1occc(=O)c1O [Maltol]	–	0.895	0.982	0.967	1.11
CC1(C)NC(=O)N(c2ccc([N+](=O)[O-])c(C(F)(F)F)c2)C1=O [Nilutamide]	–	1.05	1.09	0.995	0.268
CCCCCCC(C)OC(=O)COc1nc(F)c(Cl)c(N)c1Cl (stereo unspecified) [Fluroxypyr-meptyl]	1.04	1.3	1.15	1.2	2.31

SMILES	Renilla luciferase signal (concentration: 0.01 uM)	Renilla luciferase signal (concentration: 0.1 uM)	Renilla luciferase signal (concentration: 1 uM)	Renilla luciferase signal (concentration: 10 uM)	Renilla luciferase signal (concentration: 100 uM)
CCc1nc(N)nc(N)c1-c1ccc(Cl)cc1 [Pyrimethamine]	–	1.11	1.06	1.07	0.0813
CCCCCCCCCCCCCCO [1-Tetradecanol]	–	0.93	0.831	0.94	0.92
CCOc1ccc2[nH]cc(C(=O)NCc3ccccc3)c(=O)c2n1	–	1.05	1.12	1.22	0.85
O=C(O)c1ccccc1C(c1ccc(O)cc1)c1ccc(O)cc1 [Phenolphthalin]	–	1.11	1.1	0.958	0.886
O=C(N[C@@H](Cc1ccccc1)[C@@H](O)C(=O)N1C[C@@H](O)[C@@H](O)C1)c1cc2cc(Cl)ccc2[nH]1 [Ingliforib]	–	0.797	0.711	0.851	0.148
CCOCCO [2-Ethoxyethanol]	–	1.23	1.26	1.38	1.66
CCCN(CCC)C(=O)SCC	0.911	0.898	1.09	0.918	2.92
CCCCCCc1ccc(O)cc1O [4-Hexylresorcinol]	–	0.881	1.04	0.888	0.0332
Oc1cc2ccccc2c2ccccc12 [9-Phenanthrol]	–	1.08	1.05	1.01	0.0207
CCOc1ccc2c(c1)C(C)=CC(C)(C)N2 [Ethoxyquin]	–	1	1.01	0.86	0.0339
CC(C)CC(C=O)NC(=O)C(CC(C)C)NC(=O)C(CC(C)C)NC(=O)OCc1ccccc1 (stereo unspecified)	0.694	0.675	0.0628	0.00775	0.00453
CCCCOC(=O)[C@@H](C)Oc1ccc(Oc2ccc(C(F)(F)F)cn2)cc1 [Fluazifop-P-butyl]	1.25	1.18	1.05	1.22	0.693
Cc1cn([C@H]2C=C[C@@H](CO)O2)c(=O)[nH]c1=O [Stavudine]	–	0.957	1.07	0.973	0.903
OC12N=C(c3ccccc3)SC1Cc1cc(Cl)ccc12 (stereo unspecified)	–	1.14	1.13	1.03	0.714
Cc1cccc(Nc2cc(Cl)nc(SCC(=O)O)n2)c1C [Pirinixic acid]	–	0.799	0.871	0.861	1.71
Nc1cccc2c(N)cccc12 [1,5-Naphthalenediamine]	–	0.805	0.822	0.856	0.73
O=c1ccn(C2OC(COP(=O)(O)OP(=O)(O)OP(=O)(O)O)C(O)C2O)c(=O)[nH]1 (stereo unspecified)	0.681	0.813	0.949	0.922	2.08
CN(C)c1ccc(C(=C2C=CC(=[N+](C)C)C=C2)c2ccc(N(C)C)cc2)cc1.[Cl-] [Gentian Violet]	–	0.155	0.0242	0.0245	0.0226
O=C(O)c1ccccc1 [Benzoic acid]	–	1.21	1.13	1.35	1.77
CNCc1ccc(NC(=O)c2c[nH]c3c2C(=O)CCC3)cc1	–	0.616	0.8	0.437	0.144

Reference: the supplement of paper PMC9254222
